{"source": "PubChem BioAssay (NCI)", "experiment_in_all_cases": "NCI-60 one-dose screen, 48 h (100 = growth as untreated, 0 = no growth, -100 = all killed)", "key": {"[1]": {"system": "SR leukemia"}, "[2]": {"system": "RPMI-8226 leukemia"}, "[3]": {"system": "OVCAR-5 ovarian"}, "[4]": {"system": "OVCAR-4 ovarian"}, "[5]": {"system": "SK-OV-3 ovarian"}, "[6]": {"system": "OVCAR-3 ovarian"}, "[7]": {"system": "HS 578T breast"}, "[8]": {"system": "NCI/ADR-RES ovarian"}, "[9]": {"system": "OVCAR-8 ovarian"}, "[10]": {"system": "IGROV1 ovarian"}}, "note": "Several values for one entry are separate records, joined by “and”; a condition that tells them apart may be missing. Equal entries are not always repeated. About 83,000 compounds went through this panel and 20% of them were active in at least one assay; those are over-represented in the sample as a whole.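 Testing used 96-well plates and a 48-hour single-concentration exposure. Example: -40 means 40% of the starting cells died.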 Activity calls are given as the source filed them. The calls were made as follows: active = growth percent below 10; inactive = the rest.", "data": [{"smiles": "CC#C[C@]1(O)CC[C@H]2[C@@H]3CCC4=CC(=O)CCC4=C3[C@@H](c3ccc4c(c3)OCO4)C[C@@]21C", "values": [{"measurement": "growth", "setting": "[1]; 10 µM", "result": "60.8% (inactive)"}, {"measurement": "growth", "setting": "[1]; 100 µM", "result": "-20.8% (active)"}, {"measurement": "growth", "setting": "[2]; 10 µM", "result": "69.6% (inactive)"}, {"measurement": "growth", "setting": "[2]; 100 µM", "result": "-35% (active)"}, {"measurement": "growth", "setting": "[3]; 10 µM", "result": "109% (inactive)"}, {"measurement": "growth", "setting": "[3]; 100 µM", "result": "14.3% (inactive)"}, {"measurement": "growth", "setting": "[4]; 10 µM", "result": "80.9% (inactive)"}, {"measurement": "growth", "setting": "[4]; 100 µM", "result": "8.93% (active)"}, {"measurement": "growth", "setting": "[5]; 10 µM", "result": "87.8% (inactive)"}, {"measurement": "growth", "setting": "[5]; 100 µM", "result": "-5.43% (active)"}, {"measurement": "growth", "setting": "[6]; 10 µM", "result": "78% (inactive)"}, {"measurement": "growth", "setting": "[6]; 100 µM", "result": "-40.2% (active)"}, {"measurement": "growth", "setting": "[7]; 10 µM", "result": "79% (inactive)"}, {"measurement": "growth", "setting": "[7]; 100 µM", "result": "0.161% (active)"}, {"measurement": "growth", "setting": "[8]; 10 µM", "result": "76.7% (inactive)"}, {"measurement": "growth", "setting": "[8]; 100 µM", "result": "-15.3% (active)"}]}, {"smiles": "CC1(C)OB(c2ccc(Cn3cc(F)c(=O)[nH]c3=O)cc2)OC1(C)C", "values": [{"measurement": "growth", "setting": "[1]; 10 µM", "result": "106% (inactive)"}, {"measurement": "growth", "setting": "[1]; 50 µM", "result": "39.5% (inactive)"}, {"measurement": "growth", "setting": "[2]; 10 µM", "result": "107% (inactive)"}, {"measurement": "growth", "setting": "[2]; 50 µM", "result": "68.1% (inactive)"}, {"measurement": "growth", "setting": "[9]; 10 µM", "result": "106% (inactive)"}, {"measurement": "growth", "setting": "[9]; 50 µM", "result": "75.1% (inactive)"}, {"measurement": "growth", "setting": "[3]; 10 µM", "result": "97.5% (inactive)"}, {"measurement": "growth", "setting": "[3]; 50 µM", "result": "70.4% (inactive)"}, {"measurement": "growth", "setting": "[4]; 10 µM", "result": "111% (inactive)"}, {"measurement": "growth", "setting": "[4]; 50 µM", "result": "69.9% (inactive)"}, {"measurement": "growth", "setting": "[5]; 10 µM", "result": "114% (inactive)"}, {"measurement": "growth", "setting": "[5]; 50 µM", "result": "69% (inactive)"}, {"measurement": "growth", "setting": "[6]; 10 µM", "result": "104% (inactive)"}, {"measurement": "growth", "setting": "[6]; 50 µM", "result": "4.62% (active)"}, {"measurement": "growth", "setting": "[7]; 10 µM", "result": "100% (inactive)"}, {"measurement": "growth", "setting": "[7]; 50 µM", "result": "37% (inactive)"}, {"measurement": "growth", "setting": "[8]; 10 µM", "result": "102% (inactive)"}, {"measurement": "growth", "setting": "[8]; 50 µM", "result": "94.1% (inactive)"}]}, {"smiles": "CC(C)(C)c1cc(NC(=O)Cc2ccc(-c3cnc4cc(-c5cnn(CCN6CCOCC6)c5)ccc4n3)cc2)no1", "values": [{"measurement": "growth", "setting": "[1]; 10 µM", "result": "9.16% (active)"}, {"measurement": "growth", "setting": "[1]; 30 µM", "result": "8.04% (active)"}, {"measurement": "growth", "setting": "[2]; 10 µM unless noted", "result": "22.5% (inactive)"}, {"measurement": "growth", "setting": "[9]; 10 µM", "result": "18.6% (inactive)"}, {"measurement": "growth", "setting": "[9]; 30 µM", "result": "26.1% (inactive)"}, {"measurement": "growth", "setting": "[3]; 10 µM", "result": "24.2% (inactive)"}, {"measurement": "growth", "setting": "[3]; 30 µM", "result": "20.1% (inactive)"}, {"measurement": "growth", "setting": "[4]; 10 µM", "result": "10.1% (inactive)"}, {"measurement": "growth", "setting": "[4]; 30 µM", "result": "22.9% (inactive)"}, {"measurement": "growth", "setting": "[5]; 10 µM", "result": "-14.1% (active)"}, {"measurement": "growth", "setting": "[5]; 30 µM", "result": "9.27% (active)"}, {"measurement": "growth", "setting": "[10]; 10 µM", "result": "-7.95% (active)"}, {"measurement": "growth", "setting": "[10]; 30 µM", "result": "-9.55% (active)"}, {"measurement": "growth", "setting": "[6]; 10 µM", "result": "28.4% (inactive)"}, {"measurement": "growth", "setting": "[6]; 30 µM", "result": "22% (inactive)"}, {"measurement": "growth", "setting": "[7]; 10 µM", "result": "-5.25% (active)"}, {"measurement": "growth", "setting": "[7]; 30 µM", "result": "3.43% (active)"}, {"measurement": "growth", "setting": "[8]; 10 µM", "result": "12.8% (inactive)"}, {"measurement": "growth", "setting": "[8]; 30 µM", "result": "16.9% (inactive)"}]}, {"smiles": "CCN1CCN(CCNc2nccc(-c3c(-c4cccc(O)c4)nc4sccn34)n2)S1(=O)=O", "values": [{"measurement": "growth", "setting": "[1]; 10 µM unless noted", "result": "59.4% (inactive) and 36.2% (inactive)"}, {"measurement": "growth", "setting": "[2]; 10 µM unless noted", "result": "69.3% (inactive) and 102% (inactive)"}, {"measurement": "growth", "setting": "[9]; 10 µM unless noted", "result": "90% (inactive) and 68.3% (inactive)"}, {"measurement": "growth", "setting": "[3]; 10 µM unless noted", "result": "87.2% (inactive) and 95.5% (inactive)"}, {"measurement": "growth", "setting": "[4]; 10 µM unless noted", "result": "106% (inactive) and 77.7% (inactive)"}, {"measurement": "growth", "setting": "[5]; 10 µM unless noted", "result": "38.4% (inactive) and 39.1% (inactive)"}, {"measurement": "growth", "setting": "[10]; 10 µM unless noted", "result": "54% (inactive) and 57.5% (inactive)"}, {"measurement": "growth", "setting": "[6]; 10 µM unless noted", "result": "92.9% (inactive) and 86.7% (inactive)"}, {"measurement": "growth", "setting": "[7]; 10 µM unless noted", "result": "78% (inactive)"}, {"measurement": "growth", "setting": "[8]; 10 µM unless noted", "result": "102% (inactive) and 103% (inactive)"}]}, {"smiles": "Cc1ccc(S(=O)(=O)Nc2nc3ccccc3nc2Nc2ccc3nsnc3c2)cc1", "values": [{"measurement": "growth", "setting": "[1]; 10 µM unless noted", "result": "71.2% (inactive) and 76.1% (inactive)"}, {"measurement": "growth", "setting": "[2]; 10 µM unless noted", "result": "27.5% (inactive)"}, {"measurement": "growth", "setting": "[9]; 10 µM unless noted", "result": "43.4% (inactive) and 63.3% (inactive)"}, {"measurement": "growth", "setting": "[3]; 10 µM unless noted", "result": "92.1% (inactive) and 87.2% (inactive)"}, {"measurement": "growth", "setting": "[4]; 10 µM unless noted", "result": "38.9% (inactive) and 30.7% (inactive)"}, {"measurement": "growth", "setting": "[5]; 10 µM unless noted", "result": "30.1% (inactive) and 69.2% (inactive)"}, {"measurement": "growth", "setting": "[10]; 10 µM unless noted", "result": "66.3% (inactive) and 41.9% (inactive)"}, {"measurement": "growth", "setting": "[6]; 10 µM unless noted", "result": "47.8% (inactive) and 35.2% (inactive)"}, {"measurement": "growth", "setting": "[7]; 10 µM unless noted", "result": "11.4% (inactive)"}, {"measurement": "growth", "setting": "[8]; 10 µM unless noted", "result": "62.8% (inactive) and 43.2% (inactive)"}]}, {"smiles": "CC(C)Oc1ccc2cc(-c3nn(CC4CCNCC4)c4ncnc(N)c34)ccc2c1", "values": [{"measurement": "growth", "setting": "[1]; 10 µM unless noted", "result": "18.3% (inactive) and -42.2% (active)"}, {"measurement": "growth", "setting": "[2]; 10 µM unless noted", "result": "46.6% (inactive) and -53.2% (active)"}, {"measurement": "growth", "setting": "[9]; 10 µM unless noted", "result": "90.8% (inactive) and 38.9% (inactive)"}, {"measurement": "growth", "setting": "[3]; 10 µM unless noted", "result": "80.1% (inactive) and 40.2% (inactive)"}, {"measurement": "growth", "setting": "[4]; 10 µM unless noted", "result": "100% (inactive) and 30.9% (inactive)"}, {"measurement": "growth", "setting": "[5]; 10 µM unless noted", "result": "75.8% (inactive) and 13.3% (inactive)"}, {"measurement": "growth", "setting": "[10]; 10 µM unless noted", "result": "92.1% (inactive) and 42.4% (inactive)"}, {"measurement": "growth", "setting": "[6]; 10 µM unless noted", "result": "92.2% (inactive) and 33.9% (inactive)"}, {"measurement": "growth", "setting": "[7]; 10 µM unless noted", "result": "75.7% (inactive) and -8.78% (active)"}, {"measurement": "growth", "setting": "[8]; 10 µM unless noted", "result": "94.7% (inactive) and 64.2% (inactive)"}]}, {"smiles": "Nc1ccccc1SC1CC(=O)N(c2cccc3ccccc23)C1=O", "note": "(stereo not drawn)", "values": [{"measurement": "growth", "setting": "[1]; 10 µM unless noted", "result": "88% (inactive)"}, {"measurement": "growth", "setting": "[2]; 10 µM unless noted", "result": "86.3% (inactive)"}, {"measurement": "growth", "setting": "[9]; 10 µM unless noted", "result": "92.2% (inactive)"}, {"measurement": "growth", "setting": "[3]; 10 µM unless noted", "result": "101% (inactive)"}, {"measurement": "growth", "setting": "[4]; 10 µM unless noted", "result": "93.6% (inactive)"}, {"measurement": "growth", "setting": "[5]; 10 µM unless noted", "result": "88.6% (inactive)"}, {"measurement": "growth", "setting": "[10]; 10 µM unless noted", "result": "99.1% (inactive)"}, {"measurement": "growth", "setting": "[6]; 10 µM unless noted", "result": "101% (inactive)"}, {"measurement": "growth", "setting": "[7]; 10 µM unless noted", "result": "97.9% (inactive)"}, {"measurement": "growth", "setting": "[8]; 10 µM unless noted", "result": "96.1% (inactive)"}]}, {"smiles": "CNc1cc(-c2cccc(OC(F)(F)F)c2)nc2ccc(N3CCCC3)cc12", "values": [{"measurement": "growth", "setting": "[1]; 10 µM unless noted", "result": "-33.9% (active) and -44.7% (active) and -14.6% (active)"}, {"measurement": "growth", "setting": "[2]; 10 µM unless noted", "result": "-51.4% (active) and -43.5% (active) and -37.5% (active)"}, {"measurement": "growth", "setting": "[9]; 10 µM unless noted", "result": "34.7% (inactive) and -26.3% (active) and -2.97% (active)"}, {"measurement": "growth", "setting": "[3]; 10 µM unless noted", "result": "55.7% (inactive) and 12.4% (inactive) and 50% (inactive)"}, {"measurement": "growth", "setting": "[4]; 10 µM unless noted", "result": "53.1% (inactive) and -27.1% (active) and 22% (inactive)"}, {"measurement": "growth", "setting": "[5]; 10 µM unless noted", "result": "93.5% (inactive) and 55.3% (inactive) and 92.4% (inactive)"}, {"measurement": "growth", "setting": "[10]; 10 µM unless noted", "result": "35.5% (inactive) and -14.9% (active) and 53.2% (inactive)"}, {"measurement": "growth", "setting": "[6]; 10 µM unless noted", "result": "85.7% (inactive) and -90.8% (active) and 84.8% (inactive)"}, {"measurement": "growth", "setting": "[7]; 10 µM unless noted", "result": "88.4% (inactive) and 47.5% (inactive) and 75.7% (inactive)"}, {"measurement": "growth", "setting": "[8]; 10 µM unless noted", "result": "59% (inactive) and 20.9% (inactive) and 21.3% (inactive)"}]}]}
